Results from PubChem BioAssay AID1578 (Sanford-Burnham Center for Chemical Genomics, 2009).
About 3,000 (1%) of roughly 290,000 compounds were called active. What follows is part of a selection rich in actives, with near analogues and random picks from the rest. Values without a mark were called inactive. Rule as the data show it: active = inhibition mostly above about 36% (no sharp cut-off); inactive = mostly below about 34%.

Experiment: inhibition of NOD1-driven NF-kB reporter – cell-based, luminescence, uHTS, primary screen (AID 1578);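 also: HEK-293T reporter cells stimulated with the NOD1 agonist gamma-tri-DAP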
Details: NOD1-driven NF-kB luciferase reporter cells, at 4 µM, hits give high values

Row | Structure (SMILES) | inhibition
1 | Brc1ccc2ncnc(NCc3ccccc3)c2c1 | 93.1% (active)
2 | CC[n+]1c(-c2ccccc2)csc1Nc1c(C)n(C)n(-c2ccccc2)c1=O | -17.7%
3 | CCOC(=O)/C(=N/Nc1ccc(Cl)cc1)S(=O)(=O)c1ccccc1 | -14.8%
4 | O=C(Nc1ccc(Oc2cccc(C(F)(F)F)c2)nc1)c1ccccc1 | 10.3%
5 | CC(=O)Nc1ccc(N=Cc2c(O)ccc3ccccc23)cc1 | -20%
6 | CC(C)(C)NC(=O)CN(C(=O)C1CSC(=O)C1)c1ccc2c(c1)OCCO2 (stereo not drawn) | -20.5%
7 | CCOC(=O)C1CCN(S(=O)(=O)c2c(C)noc2C)CC1 | -15.9%
8 | N/C(=N\OC(=O)c1ccc(Cl)cc1Cl)c1ccccn1 | 51.2% (active)
9 | COc1ccc2nc(-n3c(O)c(C4=c5ccccc5=NC4=O)[nH]c3=S)sc2c1 | 93% (active)
10 | O=C(c1ccco1)N(Cc1ccco1)Cc1cc2ccccc2[nH]c1=O | 5.8%
11 | Cc1ccc(/C=N/N(C)C2=NS(=O)(=O)c3ccccc32)cc1 | 5%
12 | CCc1ccc(N(CC(=O)N2CCN(Cc3ccccc3)CC2)S(C)(=O)=O)cc1 | -32.3%
13 | O=C(Nc1nc(-c2cccs2)cs1)c1ccc(Cl)s1 | -18.7%
14 | CCOc1ccc(N(C)c2ccc(/C=C3/SC(=S)NC3=O)cc2)cc1 | 43.6%
15 | CCCCCN(C(=O)NC(=O)NC(C)CC)S(C)(=O)=O (stereo not drawn) | -3.8%
16 | Cc1ccc(NC(=O)c2sc(C)nc2C)c(C)c1 | -0.8%
17 | CCCc1nc2ccc(N)cc2c(=O)n1Cc1ccccc1Cl | -43.9%
18 | Nc1nc(Nc2ccc(Cl)cc2)nc(NCCO)c1[N+](=O)[O-] | 3%
19 | COC(=O)C(CCSC)NS(=O)(=O)c1ccc(Cl)cc1 (stereo not drawn) | -19.4%
20 | CC1=Nc2cc(C(=O)NCCCOC(C)C)ccc2Sc2ccccc21 | 3.6%
21 | O=C(CN1CCCCCC1)NCc1ccccc1 | -25.9%
22 | COc1ccc(-c2nsc3c(N4CCCCC4)ncnc23)cc1 | 46.2%
23 | CCc1ccc(C2c3[nH]c4ccccc4c3CCN2C(=O)c2cc(C)nn2C)cc1 (stereo not drawn) | -25.9%
24 | Cc1ccc(NC(=S)NCC(O)c2ccccc2)c(C)c1 (stereo not drawn) | -31%
25 | CCOc1ccc(C(=O)Nc2cccc3ncccc23)cc1Cl | 8.8%

Row | Structure (SMILES) | inhibition
26 | Cc1cc(C=C2C(=O)c3ccccc3C2=O)c(C)n1-c1ccccc1 | 32.4%
27 | COc1ccccc1NC(=O)Cc1coc2cc(C)ccc12 | -17.5%
28 | CCCC[C@@H]1CNC(=S)N1CCc1cccc(F)c1 | -29.2%
29 | O=C(O)c1cccc(Nc2ccnc(Nc3cccc(C(=O)O)c3)n2)c1 | 38.5% (active)
30 | Cc1[nH]n(-c2ccccc2)c(=O)c1/C=N/N1C(=O)c2cccc3cccc(c23)C1=O | -49.6%
31 | O=Nc1c(O)n(Cc2cccc(C(F)(F)F)c2)c2ccccc12 | 82.8% (active)
32 | CCOC(=O)c1c(-c2ccccc2)csc1NC(=O)C(C)NCc1ccco1 (stereo not drawn) | 1.6%
33 | CCCCCCc1cc2cc(C(=O)Nc3ccc(OC)cc3)c(=O)oc2cc1O | -7.5%
34 | O=C(CC1C(=O)N(c2ccccc2)C(=O)N1C1CCCCC1)Nc1ccccc1 (stereo not drawn) | 11.7%
35 | Cc1ccc(Nc2nc(-c3sc(C)nc3C)cs2)cc1 | -5%
36 | Cc1ccc2nc(-c3ccccn3)cc(C(=O)NCCc3ccc(F)cc3)c2c1 | -8.3%
37 | Nc1nonc1C(=O)NCCNC(=O)c1cccc(Cl)c1 | -28.8%
38 | CCn1cc(CN2CCc3c([nH]c4ccccc34)C2c2ccc(F)c(OC)c2)c(C)n1 (stereo not drawn) | -23.6%
39 | COc1ccccc1N1CCN(CCC(=O)Nc2cccc(Cl)c2)CC1 | -7.2%
40 | Cc1cc(/C=C2\Sc3ccccc3N2C)cc(C)[n+]1CC1CCCO1 (stereo not drawn) | 56.7% (active)
41 | Cc1cccc(Oc2ccc(N)cc2)c1 | -25.9%
42 | Cn1nnnc1SCCNCc1ccccc1OCc1ccccc1Cl | -12.2%
43 | COc1ccc(-c2nnn(CC(=O)c3c[nH]c4ccccc34)n2)cc1OC | -7.9%
44 | O=C(NCc1nnc(SCC(=O)N2CCCc3ccccc32)o1)c1ccco1 | -0.1%
45 | COc1cccc(CNC(=O)Cn2cccc2)c1 | 18.5%
46 | COC(=O)c1c(N2C(=O)Nc3ccccc3N2O)sc(C)c1C | -21.8%
47 | CCCCn1c(=O)[nH]c(=O)c2c1nc(Cn1ncc(Cl)c(Cl)c1=O)n2CCC | 85% (active)
48 | CNC(=S)N/N=C/c1cn(Cc2ccc(F)cc2)c2ccccc12 | -6.2%
49 | FC(F)(F)c1cc(-c2ccccc2)nc(N2CCCCCC2)n1 | 37.9% (active)
50 | Nn1c(Cc2ccccc2)n[nH]c1=S | -24.7%

Row | Structure (SMILES) | inhibition
51 | CCOc1ccc(-c2nc(N)ncc2-c2ccccc2)c(O)c1 | 2.9%
52 | CCc1ccc(-n2cccc2/C=C2/C(=N)N3C(=NC2=O)SN=C3S(C)(=O)=O)cc1 | 1.2%
53 | COc1cc(/C=C2\SC(=S)NC2=O)ccc1OS(=O)(=O)c1ccccc1 | 4.1%
54 | Cc1ccc(-c2onc3ccc(Cl)cc23)cc1 | -3.6%
55 | CCC(O)(CC)C(=O)NN(C(=O)CCl)c1ccccc1 | -63.3%
56 | CN(C(=S)NC(=O)Cc1ccccc1)c1ccccc1 | -27.4%
57 | Cc1ccc(C)c(OCC(=O)Nc2ccc(S(=O)(=O)Nc3ncccn3)cc2)c1 | -12.1%
58 | Cc1ccsc1/C=N/n1cnnc1 | -5.7%
59 | Cc1ccc2nc(-c3ccc(NC(=O)c4cccnc4)cc3)oc2c1 | 58.7% (active)
60 | CCN(CC)S(=O)(=O)c1ccc(N/N=C(\C)c2ccncc2)c([N+](=O)[O-])c1 | 31%
61 | O=C1CSc2ccc(S(=O)(=O)CCC(=O)NC3CCCCC3)cc2N1 | -26.4%
62 | COc1cccc2c1-c1c(O)cccc1C2=O | -18.2%
63 | Cn1cnnc1SCc1ccc(C#N)cc1Cl | -35.4%
64 | CC(C)CNC(=S)N1CCC(C(=O)c2ccc(F)cc2)CC1 | 61.7% (active)
65 | O=C(NC(=O)c1cccc(Cl)c1)OC[C@@H]1CCCN2CCCCC12 (stereo partly drawn) | 14.2%
66 | Cc1ccc(-c2csc(N3CCN(CCCn4c(C(F)(F)F)nc5ccccc54)CC3)n2)cc1 | -23%
67 | CC(C)C1Cc2c(sc3c2c(=O)n(Cc2ccccc2)c2nncn32)CO1 (stereo not drawn) | 12.9%
68 | COc1ccc(OC(C)C(=O)N2CCCc3ccccc32)cc1 (stereo not drawn) | -45.6%
69 | Cc1cc(C(=O)COC(=O)c2ccc(O)cc2)c(C)n1Cc1ccco1 | -37.3%
70 | Oc1[nH]c2ccccc2c1C=Nc1ccc2c(c1)OCO2 | 14.2%
71 | CC(=O)Nc1cccc(NC(=O)c2ccc([N+](=O)[O-])cc2Cl)c1 | -5.3%
72 | CCC(=O)N1N=C(c2cccs2)CC1c1ccc(C)cc1 (stereo not drawn) | 1.5%
73 | CCn1c(=O)c(C(C)=O)c(O)c2ccccc21 | -17%
74 | O=C(c1cc(F)ccc1F)C1CCCN(C(=O)CCN2CCCCO2)C1 (stereo not drawn) | -29.2%
75 | CCc1ccc(C(C(=O)NC2CCCC2)N(C(=O)/C=C/C(=O)Nc2cc(C)on2)c2ccccc2C)cc1 (stereo not drawn) | 76.7% (active)

Row | Structure (SMILES) | inhibition
76 | Oc1cccc(Nc2ncnc3ccccc23)c1 | 56% (active)
77 | CC(C)[C@@H]1COC(c2cccc(C3=N[C@H](C(C)C)CO3)n2)=N1 | 11.3%
78 | CC(=O)Nc1ccc(NC(=O)C2(C)CC2(Cl)Cl)cc1 (stereo not drawn) | -29.2%
79 | CCOC(=O)C(=Cc1cc(=O)c(OC)co1)C(=O)OCC | -12.3%
80 | Cc1cccc(NC(=O)c2ccc(C(=O)Nc3cccc(C)c3)nc2)c1 | 62.8% (active)
81 | CCN(CC)S(=O)(=O)c1cc(NC(=O)COC(=O)c2ccc(NC(=O)CC#N)cc2)ccc1C | -16.4%
82 | CCN(CC)c1ccc(N=Cc2ccc([N+](=O)[O-])o2)cc1 | -31.4%
83 | CCCc1cc(-c2[nH]ncc2-c2ccc3c(c2)OCCCO3)c(O)cc1O | 17.6%
84 | S=c1[nH]nc(C23CC4CC(CC(C4)C2)C3)n1Cc1ccco1 | 1.2%
85 | CC(=O)OCC(=O)Nc1cc(S(=O)(=O)N2CCCCCC2)ccc1Cl | -22.1%
86 | C#CCSc1nnc(-c2c[nH]c3ccccc23)n1C | -40.9%
87 | COc1ccc(NC(=O)[C@@H]2[C@@H]3C(=O)N(C4CCCCC4)C(=O)[C@@H]3C3c4ccccc4C=CN32)cc1 (stereo partly drawn) | -4.8%
88 | O=C(Nc1ccc(NC(=O)c2ccc(Cl)c(S(=O)(=O)N3CCOCC3)c2)cc1)c1ccccc1 | -18.3%
89 | Cc1nnc(SCc2cn3ccsc3n2)n(N)c1=O | 8.4%
90 | COc1ccc(O)c(/C=N/NC(=S)Nc2cccc(S(=O)(=O)N(C)C)c2)c1 | -37%
91 | O=C(OCCN1CCCCC1)c1cccc(F)c1 | -21.9%
92 | CCN(CC)C(=O)Cn1cc(C(=O)C(=O)N2CCN(C)CC2)c2ccccc21 | -22.7%
93 | CCOC(=O)NC(=O)/C(C#N)=N\Nc1cccc(Cl)c1 | 55.7% (active)
94 | Cc1csc(N/N=C/c2ccccn2)n1 | 8.7%
95 | Cc1ccc(C)c2c1sc(=NC(=O)CN1C(=O)CCC1=O)n2C | 1.3%
96 | O=C(NC1CCCc2c1cnn2-c1ccccc1F)c1ccccn1 (stereo not drawn) | 20.6%
97 | Cc1cc(C)cc(NC(=O)C2C3C=CC(O3)C2C(=O)O)c1 (stereo not drawn) | -15.9%
98 | O=C(CCN1C(=O)c2ccccc2C1=O)N1CCOCC1 | -25.4%
